The values that follow come from PubChem BioAssay AID1159580 (chemical genetic matrix, 2015).

The whole screen tested about 5,500 compounds, of which about 2,000 (36%) were called active. Not shown: some 18% with an inconclusive outcome. Some of the results follow. A number with no mark means an inactive call. No stated cut-off is given here; in the data, active means normalized growth mostly below about 0.91 (no sharp cut-off); inconclusive means no clear call, values can overlap the other calls; inactive means mostly above about 0.92.

The nature of the experiment: chemical genetic growth profiling, strain panel (AID 1159580).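 Further: tested at 20 µM; growth read once vehicle control cultures reached saturation at 30 °C; 1 = growth at the plate median or of vehicle wells; lower values mean less growth of the strain.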 Conditions: growth OD.
[1] abbreviates: S. cerevisiae deletion strains, locus YAL013W, strain DEP1, hits give low values.
Setting [2] is: S. cerevisiae deletion strains, locus YBR229C, strain ROT2, hits give low values.
[3] abbreviates: S. cerevisiae deletion strains, locus YCL061C, strain MRC1, hits give low values.
Setting [4] is: S. cerevisiae deletion strains, locus YDL101C, strain DUN1, hits give low values.
[5] abbreviates: S. cerevisiae deletion strains, locus YDR150W, strain NUM1, hits give low values.
The mark [6] stands for this setting: S. cerevisiae deletion strains, locus YEL061C, strain CIN8, hits give low values.
Where [7] appears, read: S. cerevisiae deletion strains, locus YGR078C, strain PAC10, hits give low values.
[8] abbreviates: S. cerevisiae deletion strains, locus YHR030C, strain SLT2, hits give low values.
The mark [9] stands for this setting: S. cerevisiae deletion strains, locus YHR087W, strain rtc3, hits give low values.
The mark [10] stands for this setting: S. cerevisiae deletion strains, locus YJR043C, strain POL32, hits give low values.
[11] abbreviates: S. cerevisiae deletion strains, locus YJR075W, strain HOC1, hits give low values.
Setting [12] is: S. cerevisiae deletion strains, locus YKL190W, strain CNB1, hits give low values.
Where [13] appears, read: S. cerevisiae deletion strains, locus YLR039C, strain RIC1, hits give low values.
Setting [14] is: S. cerevisiae deletion strains, locus YLR058C, strain SHM2 (second series), hits give low values.
Setting [15] is: S. cerevisiae deletion strains, locus YLR085C, strain ARP6, hits give low values.
Where [16] appears, read: S. cerevisiae deletion strains, locus YLR262C, strain YPT6, hits give low values.
[17] abbreviates: S. cerevisiae deletion strains, locus YML094W, strain GIM5, hits give low values.
Where [18] appears, read: S. cerevisiae deletion strains, locus YMR219W, strain ESC1, hits give low values.
[19] abbreviates: S. cerevisiae deletion strains, locus YMR263W, strain SAP30, hits give low values.
Setting [20] is: S. cerevisiae deletion strains, locus YNL153C, strain GIM3, hits give low values.
The mark [21] stands for this setting: S. cerevisiae deletion strains, locus YNL298W, strain CLA4 (second series), hits give low values.
Where [22] appears, read: S. cerevisiae deletion strains, locus YNL322C, strain KRE1, hits give low values.
Setting [23] is: S. cerevisiae deletion strains, locus YNR030W, strain Alg12, hits give low values.
The mark [24] stands for this setting: S. cerevisiae deletion strains, locus YPL055C, strain LGE1, hits give low values.
[25] abbreviates: S. cerevisiae deletion strains, locus YPL241C, strain CIN2, hits give low values.
The mark [26] stands for this setting: S. cerevisiae deletion strains, locus YPR135W, strain CTF4, hits give low values.

Regarding `c1ccc(-c2ccc(-c3csc(-c4cccnc4)n3)cc2)cc1`, the normalized growth reads like this: under setting [1], 1.01; under setting [2], 1.02; under setting [3], 0.951; under setting [4], 0.972; under setting [5], 1; under setting [6], 1.01. Moreover, the normalized growth by setting is: under setting [7], 0.997; under setting [8], 1.04; under setting [9], 1.01; (S. cerevisiae deletion strains, locus YJL187C, strain SWE1, hits give low values) 0.979; under setting [10], 0.975; under setting [11], 1.03. The normalized growth by setting is: under setting [12], 1.02; under setting [13], 1.01; under setting [14], 1.02; under setting [15], 0.991; under setting [16], 1.09; under setting [17], 1. Further, the normalized growth was 1.02 under setting [18]; 0.992 under setting [19]; 0.896 (S. cerevisiae deletion strains, locus YMR307W, strain GAS1, hits give low values); 0.956 under setting [20]; 1.04 under setting [21]; 1.03 under setting [22]. Besides, the normalized growth runs as follows: under setting [23], 1.01; (S. cerevisiae deletion strains, locus YOL006C, strain TOP1, hits give low values) 1.08; under setting [24], 0.944; under setting [25], 0.979; under setting [26], 1.08.
Take `c1ccc(-c2csc(-c3cccnc3)n2)cc1`: the normalized growth under setting [1] is 0.872 (active); the normalized growth under setting [2] was 0.886 (active); the normalized growth under setting [3] was 0.853 (active); the normalized growth under setting [4] was 0.912; the normalized growth (S. cerevisiae deletion strains, locus YDL134C, strain PPH21, hits give low values) was 0.954; the normalized growth under setting [5] was 0.946. Also, the normalized growth runs as follows: under setting [6], 0.793 (active); under setting [7], 0.9 (active); under setting [8], 0.132 (active); under setting [9], 0.938; under setting [10], 0.935; under setting [11], 0.855 (active). The normalized growth was 0.853 (active) under setting [12]; 0.557 (active) under setting [13]; 0.908 (active) under setting [14]; 0.275 (active) under setting [15]; 0.432 (active) under setting [16]; 0.772 (active) under setting [17]. For the same molecule, the normalized growth is, setting by setting: under setting [18], 0.892 (active); under setting [19], 0.873 (active); under setting [20], 0.887 (active); under setting [21], 0.74 (active); under setting [22], 0.94 (active); under setting [23], 0.857 (active). Also, the normalized growth reads like this: under setting [24], 0.717 (active); under setting [25], 0.855 (active); under setting [26], 0.377 (active); (S. cerevisiae strains, strain wild type, hits give low values) 0.949.
`c1cncc(C2=NCCC2)c1`: the normalized growth is, setting by setting: under setting [8], 1.02; (S. cerevisiae deletion strains, locus YHR079C, strain IRE1, hits give low values) 1.01; (S. cerevisiae deletion strains, locus YJL095W, strain BCK1, hits give low values) 1.02; (S. cerevisiae deletion strains, locus YJR066W, strain TOR1, hits give low values) 0.938; (S. cerevisiae deletion strains, locus YLR113W, strain HOG1, hits give low values) 0.905; (S. cerevisiae deletion strains, locus YNL183C, strain NPR1, hits give low values) 0.952. The normalized growth (S. cerevisiae deletion strains, locus YOR231W, strain MKK1, hits give low values) was 1.01 and the normalized growth (S. cerevisiae deletion strains, locus YPL256C, strain CLN2, hits give low values) is 0.99.
